# SW480 rerep: A quantitative high throughput screen for small molecules that induce DNA re-replication in SW480 colon adenocarcinoma cells. SW480 DNA re-replication, Hoechst DNA content imaging, 48 h. Potency, µM (highest dose often 46.1 µM), hits mostly activators. actives 1.8% (n = 340,000). AID 624297, 2012; also: nearly all actives have a fitted effect of over 55% in size
#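 Treated cells incubate 48 hr (37 C, 5% CO2), are stained 40 min with Hoechst, and nuclear fluorescence is enumerated; a rise in nuclei with high DNA signal marks re-replication.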
# KB-V1 MDR tox: qHTS assay for MDR1-selective chemotherapeutics: Primary screen using the drug-selected MDR subline cells KB-V1; KB-V1 MDR cells viability, CellTiter-Glo, 72 h; AID 1347076, 2019; actives 3.4% (n = 400,000); Potency, µM (series often up to 46.1 µM), usual class: cytotoxic; also: nearly all actives have a fitted effect of over 60% in size
#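 Luminescent ATP read-out (CellTiter-Glo, 10 min) measures survival of drug-selected KB-V1 MDR cells after 72 h, 37 degrees C compound exposure. Medium: phenol-red-free DMEM, 10% FBS. Values from fitted concentration-response curves.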
# D3 antag: qHTS of D3 Dopamine Receptor Antagonist: qHTS | D(3) dopamine receptor (Homo sapiens), P35462 | max response, negative = inhibition, % | D3R cells, DiscoveRx beta-arrestin luminescence, antagonist mode; active compounds read low | actives 2.5% (n = 360,000); in the data active = max response below about -50%; inconclusive = no clear call, values can overlap the other calls
# Target sequence (P35462 whole entry, looked up): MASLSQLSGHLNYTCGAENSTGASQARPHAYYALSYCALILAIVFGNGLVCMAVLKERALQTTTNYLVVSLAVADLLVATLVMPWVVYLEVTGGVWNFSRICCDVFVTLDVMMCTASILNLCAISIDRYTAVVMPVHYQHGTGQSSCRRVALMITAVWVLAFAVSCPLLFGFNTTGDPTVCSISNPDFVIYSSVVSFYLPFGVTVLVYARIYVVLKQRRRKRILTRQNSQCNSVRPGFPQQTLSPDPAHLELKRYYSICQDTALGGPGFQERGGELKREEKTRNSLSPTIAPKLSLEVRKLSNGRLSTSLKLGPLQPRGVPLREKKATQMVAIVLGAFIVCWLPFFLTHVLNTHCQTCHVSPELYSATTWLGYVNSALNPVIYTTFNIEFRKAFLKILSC
#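 Cells expressing the human receptor were seeded at 1500 cells/well, incubated overnight at 37 degrees C in 5% CO2, then exposed to library compounds with dopamine controls for 90 minutes at 37 degrees C before luminescent detection.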
# MCF10A rerep: A quantitative high throughput screen for small molecules that induce DNA re-replication in MCF 10a normal breast cells | MCF 10A DNA re-replication, Hoechst nuclear intensity, 48 h | Potency, µM (top dose mostly 46.1 µM), actives largely listed as activators | actives 2.9% (n = 350,000); also: nearly all actives have a fitted effect of over 50% in size
# KB-3-1 tox: qHTS assay for MDR1-selective chemotherapeutics: Primary screen using the parental adenocarcinoma cell KB-3-1; KB-3-1 viability, CellTiter-Glo ATP luminescence, 72 h; Potency, µM (series often up to 46.1 µM), usual class: cytotoxic; actives 1.4% (n = 400,000); AID 1347075, 2019; also: nearly all actives have a fitted effect of over 60% in size
#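 Using CellTiter-Glo luminescence, growth of non-resistant KB-3-1 adenocarcinoma cells is assessed 72 h after pin-tool compound addition at 37 °C. Normalized responses across the concentration series yield fitted curves.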
# D3 ag: qHTS of D3 Dopamine Receptor Agonist: qHTS | D3R DiscoveRx beta-arrestin cells, luminescence, 90 min | max activation, % | D(3) dopamine receptor (Homo sapiens), P35462 | actives 0.58% (n = 410,000); in the data active = max activation above about 30%
#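 Cells at 1500/well, incubated overnight, then treated with pinned compounds (dopamine as control) for 90 min at 37 degrees C. DiscoveRx reagent added for 30 - 60 minutes at room temperature; luminescence read.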
# Hits are given with their value; 0 = inactive; ? = inconclusive; - = no result shown; ! = a repeat was not active. In the library only some 8.9% were active in any assay of this set; here they are far more common. Unless noted, calls follow the shape of the dose curve; as a rule, active = well fitted curve in the direction sought with a large enough effect; inconclusive = small, poorly fitted or top-dose-only effect, or another doubt; inactive = no such curve, though single readings can be large; an effect the other way counts as inactive or inconclusive.
SMILES,SW480 rerep,KB-V1 MDR tox,D3 antag,MCF10A rerep,KB-3-1 tox,D3 ag
O=C(Nc1cc(Sc2ccccn2)cc([N+](=O)[O-])c1)c1ccc(Cl)cc1,0,?,0,?,20.6µM,0
O=C(NCCc1ccccc1)c1ccc(CSc2nc3ccncc3n2Cc2ccccc2)cc1,-,0,-,-,0,0
OCCC1CN(Cc2ccc3nonc3c2)CCN1Cc1ccsc1 (configuration not stated),0,?,-52.2,0,0,0
Cc1cc(C(=O)CSc2nncs2)c(C)n1-c1c(C)n(C)n(-c2ccccc2)c1=O,0,0,-95,0,0,0
CCCN1Cc2cccc(C(=O)Nc3ccc(C(C)=O)cc3)c2C1=O,-,?,-,-,0,0
Nc1ccc2c(c1)C(=NO)c1cc([N+](=O)[O-])ccc1-2,10µM,0,0,0,0,0
O=C(Nc1ccc2[nH]c(=O)[nH]c2c1)c1ccc([N+](=O)[O-])o1,2.9µM,?,0,5.8µM,?,0
COc1ccccc1NC(=S)N=Nc1c(O)[nH]c2ccc(Br)cc12,0,?,0,?,2.3µM,0
COc1ccc(-n2cnnc2SCc2cnc(-c3ccccc3)s2)cc1,0,16µM,-56,0,0,0
CC(C)(C)C(=O)CSc1n[nH]c(-c2ccccc2)n1,-,0,-,-,0,-
COc1cc2c(NC3CCN(C)CC3)nc(N3CCCN(C)CC3)nc2cc1OCCCN1CCCCC1,-,0,-,-,?,-
CCN(CC)c1c([N+](=O)[O-])c(=O)n(C)c2ccccc12,?,?,0,0,0,0
CNC(=S)Nc1ccc(N2CCN(c3ccc(C(F)(F)F)cn3)CC2)nc1,0,0,-51.9,0,0,0
CCc1nc2ccc(C(=O)NCc3ccc4c(c3)OCO4)cn2c1N(CC)Cc1cccc(Br)c1,-,?,0,-,?,0
c1ccc(COc2ncnc3c2ncn3CCCN2CCN(Cc3cccc4ccccc34)CC2)cc1,-,?,-67,-,15µM,0
COc1cc(C(=O)Nc2nnc(CC(C)(C)C)s2)c([N+](=O)[O-])cc1OC,0,20.6µM,0,0,0,0
Cc1ccc2[nH]c(C(=O)NN=C3CCCCC3)c(-c3ccccc3)c2c1,?,?,?,16µM,0,0
COC(=O)c1c(-c2ccc(F)cc2)csc1NC(=O)C1CCCO1 (configuration not stated),?,?,0,?,0,0
CCc1ccc(C2CC(=O)Oc3c2c(=O)n(C)c2ccccc32)cc1 (configuration not stated),-,0,-,-,0,0
CCc1cccc(NC(=O)CN2Cc3ccccc3C2=O)c1,-,0,-,-,0,0
Cc1cc(OCc2ccccc2)ccc1/C(O)=C1/C(=O)C(=O)N(Cc2cccnc2)C1c1ccncc1 (configuration not stated),0,?,0,?,0,0
COc1ccc(OC)c(S(=O)(=O)NCCc2sc(-c3cccnc3)nc2C)c1,-,?,-,-,0,0
CCN(CC)CCNCC(O)(c1ccc(Cl)cc1)c1ccc(Cl)cc1,?,0,-60,0,0,0
O=C(C1CCC(CNc2nc(=S)[nH]c3ccccc23)CC1)N1CCN(c2ccccn2)CC1 (configuration not stated),0,2.6µM,0,0,0,0
O=c1[nH]c(CSc2nc3ccccc3[nH]2)nc2c1cnn2-c1ccccc1,0,10.3µM,0,?,0,0
CCOC(=O)c1ccc(S(=O)(=O)N2CCN(C)CC2)cc1,0,0,0,5.2µM,0,0
NC(=O)C1CCCN(CC(=O)Nc2cc(S(=O)(=O)N3CCOCC3)ccc2N2CCCC2)C1 (configuration not stated),0,0,0,0,0,0
Cc1oc2c(cc(NS(=O)(=O)c3ccc(Cl)cc3)c3ccccc32)c1C(=O)O,0,0,0,?,0,0
CN1CCc2c(sc(NC(=O)c3ccc(S(=O)(=O)N4CCCCCC4)cc3)c2C(N)=O)C1,0,20.6µM,0,16.4µM,0,0

# Compound activity deposited in PubChem BioAssay by National Center for Advancing Translational Sciences (NCATS).
